Common to all, as to experiment: qHTS profiling for inhibitors of Plasmodium falciparum proliferation (AID 504749); also: nearly all actives have a fitted effect of over 60% in size
Common to all, as to details: P. falciparum in erythrocytes, SYBR Green DNA, 72 h; series mostly up to 28.7 µM

One assay concerns ATS95. An outline of the steps: (§1)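 SYBR Green fluorescence of parasite DNA, read after lysis and overnight dark incubation, measured growth over 72 h in erythrocyte culture at 0.3% parasitemia and 2.5% hematocrit. Data normalised to DMSO and 0.29 uM artemisinin, with plate-drift correction.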
The test system of a further assay is C2A. The method, boiled down:
as §1

In the next assay the test system is CP185. An outline of the steps:
as §1

For another assay, the system named is CP191. An outline of the steps:
as §1

The subject of another assay is CP192. The method, boiled down: as §1
The subject of another assay is CP194. The method, boiled down:
as §1

The test system of the next assay is CP201. The method, boiled down: as §1
The next assay has as its system CP203. An outline of the steps:
as §1

A further assay has as its system CP211. An outline of the steps:
as §1

In another assay the test system is CP215. The method, boiled down:
as §1

The test system of the next assay is CP217. The method, boiled down:
as §1

Another assay concerns CP237. An outline of the steps:
as §1

The test system of a further assay is CP238. The method, boiled down:
as §1

For a further assay, the system named is CP247. An outline of the steps: as §1
Another assay relates to CP250. The method, boiled down:
as §1

Another assay has as its system CP252. The method, boiled down: as §1
For another assay, the system named is CP256. An outline of the steps:
as §1

For the next assay, the system named is CP260. The method, boiled down: as §1
The next assay deals with CP262. An outline of the steps: as §1
A further assay concerns CP265. The method, boiled down:
as §1

SMILES strings stand for the structures. Results filed as inconclusive are left out. The source made the active and inactive calls. Calls follow the shape of the dose curve; as a rule, active = well fitted inhibition curve with a large enough effect; inconclusive = small, poorly fitted or top-dose-only effect; inactive = flat fitted curve, though single readings scatter.
Potency is read from the fitted curve at half-maximal effect.

For the compound `O=C1CCC(=O)N1CO`, the Potency entry with ATS95, in the assay on C2A, in the assay with CP185, with CP191, with CP192 and in the assay on CP194 was “inactive” in each case. Also, the Potency result in the assay with CP201, in the assay on CP203, with CP211, in the assay with CP215, in the assay with CP217 and in the assay with CP237 was “inactive” each time. The Potency result in the assay on CP238, with CP247, in the assay on CP250, with CP252, in the assay with CP256 and with CP260 was “inactive” each time. The Potency result with CP262 and in the assay on CP265 was “inactive” in each case.
With `Oc1ccc(Cl)c2c1CCC2`, the Potency result in the assay on ATS95, with C2A, with CP185, in the assay on CP191, in the assay on CP192 and with CP194 was “inactive” throughout. Also, the Potency result in the assay on CP201, in the assay with CP203, with CP211, in the assay with CP215, in the assay with CP217 and with CP237 was “inactive” in each case. Besides, the Potency result in the assay on CP238, in the assay on CP247, in the assay with CP250, with CP252, with CP256 and in the assay on CP260 was “inactive” in each case. Further, the Potency entry with CP262 and in the assay on CP265 was “inactive” each time.
Consider `CN[C@@H]1[C@H](O[C@H]2[C@H](O[C@H]3[C@H](O)[C@@H](O)[C@H](N=C(N)N)[C@@H](O)[C@@H]3N=C(N)N)O[C@@H](C)[C@]2(O)C=O)O[C@@H](CO)[C@H](O)[C@H]1O`, for which the Potency result with ATS95, in the assay with C2A, with CP185, with CP191, in the assay on CP192 and with CP194 was “inactive” each time. The Potency result in the assay with CP201, with CP203, in the assay on CP211, in the assay on CP215, in the assay on CP217 and in the assay on CP237 was “inactive” each time. Besides, the Potency result with CP238, in the assay with CP247, in the assay on CP250, in the assay on CP252, with CP256 and with CP260 was “inactive” in each case. For the same compound, the Potency entry with CP262 and with CP265 was “inactive” in each case.
On to `CNC(=O)OCc1cccc(COC(=O)NC)n1`, for which the Potency result with ATS95, in the assay with C2A, in the assay with CP185, in the assay on CP191, in the assay with CP192 and in the assay with CP194 was “inactive” throughout. Further, the Potency result in the assay with CP201, in the assay on CP203, in the assay on CP211, in the assay with CP215, in the assay with CP217 and in the assay on CP237 was “inactive” throughout. For the same compound, the Potency entry in the assay with CP238, in the assay with CP247, in the assay with CP250, in the assay on CP252, in the assay with CP256 and in the assay with CP260 was “inactive” in each case. The Potency result in the assay on CP262 and in the assay with CP265 was “inactive” each time.
Consider `CCCCC/C=C\C/C=C\C/C=C\CCCCC(=O)O`, for which the Potency result with ATS95, in the assay with C2A, in the assay with CP185, with CP191, in the assay on CP192 and in the assay on CP194 was “inactive” in each case. The Potency entry with CP201, in the assay with CP203, in the assay on CP211, in the assay with CP215, in the assay on CP217 and with CP237 was “inactive” throughout. The Potency entry in the assay on CP238, with CP247, with CP250, with CP252, in the assay on CP256 and in the assay with CP260 was “inactive” in each case. The Potency entry in the assay on CP262 and in the assay on CP265 was “inactive” throughout.
In the case of `COc1ccc2c(c1)OC(C)(C)C(c1ccccc1)C2c1ccc(OCCN2CCCC2)cc1` (stereo not given), the Potency was 5.01 µM (active) in the assay on ATS95; 4.47 µM (active) in the assay on C2A; 3.98 µM (active) in the assay with CP185; 2.51 µM (active) in the assay on CP191; 10.7 µM (active) in the assay on CP192; 6.75 µM (active) in the assay with CP194. Also, the Potency was 5.36 µM (active) in the assay on CP201; 12 µM (active) in the assay with CP203; 10.7 µM (active) in the assay with CP211; 9.53 µM (active) with CP215; 3.16 µM (active) in the assay with CP217; 3.98 µM (active) in the assay on CP237. In addition, the Potency in the assay on CP238 is 11.2 µM (active); in the assay with CP247, 2.51 µM (active); in the assay on CP250, 4.47 µM (active); in the assay with CP252, 3.98 µM (active); with CP256 it was 4.47 µM (active); with CP260, 3.98 µM (active). In addition, the Potency in the assay with CP262 was 4.78 µM (active); in the assay with CP265, 3.98 µM (active).
With `O=P(O)(O)OP(=O)(O)OP(=O)(O)O`, the Potency entry in the assay on ATS95, with C2A, in the assay with CP185, in the assay on CP191, in the assay with CP192 and with CP194 was “inactive” each time. Besides, the Potency result with CP201, in the assay with CP203, in the assay on CP211, in the assay with CP215, in the assay with CP217 and with CP237 was “inactive” each time. Besides, the Potency entry in the assay on CP238, with CP247, in the assay with CP250, in the assay with CP252, with CP256 and with CP260 was “inactive” in each case. Besides, the Potency result with CP262 and with CP265 was “inactive” throughout.
For `CN1CCC(OC(=O)C(Oc2ccc(Cl)cc2)Oc2ccc(Cl)cc2)CC1`, the Potency result in the assay on ATS95, in the assay with C2A, with CP185, with CP191, in the assay on CP192 and in the assay with CP194 was “inactive” each time. The Potency entry in the assay with CP201, in the assay on CP203, in the assay on CP211, in the assay on CP215, in the assay on CP217 and in the assay with CP237 was “inactive” each time. Besides, the Potency result with CP238, with CP247, in the assay on CP250, in the assay with CP252, with CP256 and with CP260 was “inactive” each time. The Potency entry with CP262 and in the assay with CP265 was “inactive” each time.
`COC(=O)CCC[N+](C)(C)C`: the Potency entry in the assay with ATS95, in the assay with C2A, in the assay on CP185, with CP191, in the assay with CP192 and with CP194 was “inactive” each time. The Potency entry with CP201, with CP203, with CP211, with CP215, with CP217 and in the assay on CP237 was “inactive” throughout. Also, the Potency entry with CP238, in the assay with CP247, in the assay with CP250, in the assay with CP252, in the assay on CP256 and in the assay on CP260 was “inactive” in each case. Also, the Potency result with CP262 and in the assay on CP265 was “inactive” throughout.
Turning to `CC(C)O`, the Potency entry with ATS95, in the assay with C2A, in the assay on CP185, in the assay on CP191, with CP192 and in the assay on CP194 was “inactive” throughout. Further, the Potency entry in the assay on CP201, in the assay with CP203, in the assay with CP211, in the assay on CP215, in the assay with CP217 and in the assay on CP237 was “inactive” throughout. In addition, the Potency result in the assay with CP238, in the assay with CP247, in the assay with CP250, in the assay with CP252, in the assay on CP256 and in the assay on CP260 was “inactive” throughout. Moreover, the Potency entry with CP262 and in the assay on CP265 was “inactive” each time.
`OCC1(CO)COC(C(Cl)(Cl)Cl)OC1`: the Potency result with ATS95, in the assay with C2A, with CP185, in the assay with CP191, with CP192 and in the assay with CP194 was “inactive” each time. In addition, the Potency entry in the assay with CP201, in the assay with CP203, in the assay on CP211, in the assay with CP215, with CP217 and with CP237 was “inactive” throughout. Besides, the Potency result in the assay on CP238, in the assay on CP247, in the assay on CP250, in the assay with CP252, in the assay on CP256 and in the assay on CP260 was “inactive” each time. Moreover, the Potency result with CP262 and in the assay with CP265 was “inactive” throughout.
In the case of `CCCCCCCCCCCCCCCCCCCCCC(=O)Nc1ccn([C@@H]2O[C@H](CO)[C@@H](O)[C@@H]2O)c(=O)n1`, the Potency result in the assay on ATS95, in the assay on C2A, in the assay with CP185, in the assay on CP191, with CP192 and in the assay with CP194 was “inactive” each time. For the same compound, the Potency entry with CP201, in the assay on CP203, in the assay on CP211, in the assay with CP215, in the assay with CP217 and in the assay with CP237 was “inactive” in each case. Also, the Potency result with CP238, in the assay on CP247, in the assay with CP250, in the assay on CP252, with CP256 and in the assay with CP260 was “inactive” each time. Besides, the Potency entry in the assay with CP262 and in the assay on CP265 was “inactive” each time.
For the compound `C=CC[C@@H]1/C=C(\C)C[C@H](C)C[C@H](OC)[C@H]2O[C@@](O)(C(=O)C(=O)N3CCCC[C@H]3C(=O)O[C@H](/C(C)=C/[C@@H]3CC[C@@H](O)[C@H](OC)C3)[C@H](C)[C@@H](O)CC1=O)[C@H](C)C[C@@H]2OC`, the Potency in the assay with ATS95 is 2.24 µM (active); with C2A, 0.251 µM (active); with CP185 it was 0.891 µM (active); in the assay with CP191 it was 1.26 µM (active); in the assay with CP192 it was 3.79 µM (active); in the assay with CP194 it was 4.26 µM (active). In addition, the Potency in the assay on CP201 was 5.36 µM (active); in the assay on CP203, 4.78 µM (active); with CP211 it was 4.78 µM (active); in the assay on CP215, 3.79 µM (active); in the assay with CP217 it was 3.16 µM (active); in the assay on CP237, 0.708 µM (active). The Potency in the assay with CP238 was 1.12 µM (active); in the assay on CP247, 1.41 µM (active); in the assay on CP250, 0.891 µM (active); in the assay with CP252, 1 µM (active); in the assay with CP256, 0.708 µM (active); in the assay on CP260 it was 0.794 µM (active). Further, the Potency in the assay on CP262 was 4.26 µM (active); in the assay on CP265 it was 0.631 µM (active).
